Reference: PubChem BioAssay (Tox21)
Inconclusive results are not listed. Activity calls are given as the source filed them. Calls come from the whole dose curve; as a rule, active = well fitted activation curve with a large enough effect in the repeat runs; inconclusive = weak or mixed curves; inactive = flat fitted curve, though single readings scatter.

Experiment: A CellTox Green Cytotoxicity Assay to monitor cytotoxicity in HEK293 cells - 16 hour (AID 1224888); note: nearly all actives have a fitted effect of over 35% in size
Details: CellTox Green fluorescence; series mostly up to 76.8 µM
Text: National Center for Advancing Translational Sciences [NCATS]
NIH Chemical Genomics Center [NCGC]
U.S. Environmental Protection Agency [EPA]
National Institutes of Environmental Health Sciences [NIEHS]
National Toxicology Program [NTP]
Cell-based models are critical for drug discovery. Determining the natural cytotoxic effects resulting from test compounds is an essential research activity. A CellTox Green Cytotoxicity Assay to monitor cytotoxicity in real time of continues cell culture during 40 hours of the compound treatment was used to screen Tox21 10K library compounds in Hek293 cells. CellTox Green Cytotoxicity Assay is a nonlytic, homogeneous, biofluorescent method to measure cytotoxicity in cell culture after experimental manipulation. The assay system uses a proprietary asymmetric cyanine dye that is excluded from viable cells but preferentially stains the dead cell's DNA. […] Viable cells produce no appreciable increases in fluorescence. Therefore, the fluorescence signal produced by the binding interaction with dead cell DNA is proportional to cytotoxicity.
The mixture of Hek293 cell suspension and reagents were dispensed at 600cells/6 ul/well in 1536-well tissue culture treated black solid bottom plates using a Multidrop dispenser. After the assay plates were incubated at a 37 C/5% CO2 incubator for 5 hours, 23 nL of compounds dissolved in DMSO, positive and negative controls was transferred to the assay plate by a pintool work station. The plates were incubated at 37 C for 40 hours. The fluorescence intensity were measured at 0h, 8h, 16h, 24h, 32h and 40h time points using ViewLux plate reader during compound treatment.

SMILES | outcome
O=C(O)c1cc(O)c(O)c(O)c1 | inactive
CCCCC(CC)COC(=O)CS (stereo not given) | inactive
Cc1cccnc1 | inactive
Oc1cccc2ccccc12 | inactive
C/C=C1/CC2C=CC1C2 (stereo not given) | inactive
Cc1occc(=O)c1O | inactive
NNc1nncc2ccccc12 | inactive
CC(=O)OCC(=O)[C@@]12N=C(C)O[C@@H]1C[C@H]1[C@@H]3CCC4=CC(=O)C=C[C@]4(C)[C@H]3[C@@H](O)C[C@@]12C | inactive
O=C(OCCOCCOC(=O)c1ccccc1)c1ccccc1 | inactive
CCc1cccc(C)c1N | inactive
O=c1[nH]nnc2ccccc12 | inactive
Cc1ccc(N(C)C)cc1 | inactive
O=C=NCCCCCCN=C=O | inactive
FC(F)(F)c1ccc(Cl)c(Cl)c1 | inactive
O=C(O)CCCCCCCCCCC(=O)O | inactive
N[C@@H](Cc1cc(I)c(Oc2cc(I)c(O)c(I)c2)c(I)c1)C(=O)O | inactive
O=C(O)CC(C(=O)O)C(CC(=O)O)C(=O)O (stereo not given) | inactive
O=c1[nH]c(=O)n([C@H]2CCCO2)cc1F | inactive
O=C(O)c1cc(=O)c2c(OCC(O)COc3cccc4oc(C(=O)O)cc(=O)c34)cccc2o1 | inactive
CC(=O)c1ccccc1 | inactive

SMILES | outcome
CC(=O)CC(=O)Nc1ccccc1 | inactive
O=C(CC(C(=O)OC1CCCCC1)S(=O)(=O)O)OC1CCCCC1 (stereo not given) | inactive
CCC(O)OCCCOC (stereo not given) | inactive
COc1ccc2cc([C@H](C)C(=O)O)ccc2c1 | inactive
OCCOCCN1CCN(C2=Nc3ccccc3Sc3ccccc32)CC1 | inactive
Cc1ccc2oc(=O)ccc2c1 | inactive
CC1CCC2CC1C2(C)C (stereo not given) | inactive
OC[C@H]1O[C@@](CO)(O[C@H]2O[C@H](CO)[C@@H](O)[C@H](O)[C@H]2O)[C@@H](O)[C@@H]1O | inactive
O=C(O)c1cc(C(=O)O)cc(S(=O)(=O)O)c1 | inactive
Cc1cccc(O)c1 | inactive
Cc1ccc(S(N)(=O)=O)cc1 | inactive
Cc1cnc(C(=O)NCCc2ccc(S(=O)(=O)NC(=O)NC3CCCCC3)cc2)cn1 | inactive
CCCCC(CC)COC(=O)C(C#N)=C(c1ccccc1)c1ccccc1 (stereo not given) | inactive
COc1ccc(NC(C)=O)cc1N | inactive
CC(=O)Nc1ccccc1 | inactive
CCC(O)OC(O)CC (stereo not given) | inactive
CCCCCCCC(=O)OC | inactive
O=C(Oc1ccccc1)c1ccccc1 | inactive
CCCCCC1=CCCC1=O | inactive
C[Si](O[Si](C)(C)C)O[Si](C)(C)C | inactive
